# Laboratory results taken from PubChem BioAssay.
# Activity calls are given as the source filed them.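 Rule for the calls, unless noted: active = NADPH fluorescence slope more negative than the mean of all samples by about 3 SD, 99.7% confidence; inactive = the rest.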
# Key:
# [1] = inhibitors of TNFa-induced NFkB p65 translocation, primary screen, imaging, HUVEC, MLSMR starter and 10KST1 sets (AID 438;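 active = inhibition above 20% together with a positive visual image hit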;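 note: compound added about 3h40 before a 20 min TNFalpha stimulation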;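 for inhibition: signal is the nuclear over cytoplasmic p65 intensity ratio per well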); conditions: HUVEC TNFa-induced p65 nuclear translocation; cell count: measured here: nuclei count (cytotoxicity indicator), at 2.08 µM; inhibition: at 2 µM, stronger effect = higher value, 0% TNFa-plus-vehicle, 100% no-TNFa wells
# [2] = reduction of polyQ htt aggregates in cells – imaging, exon1htt(103Q)mCFP cells, high-content imaging, primary screen (AID 483;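 active = visual image review flags a hit and inhibition of aggregation exceeds 20%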;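 note: compound exposure lasted 3 days before fixation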;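 for nuclei count: percent of the per-plate median nuclei count of sample wells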); conditions: exon1htt(103Q)mCFP cell line, aggregate imaging, at 2 µM; inhibition of aggregation: stronger effect = higher value; nuclei count: measured here: cell count, toxicity
# [3] = endothelial E-selectin expression blockers – imaging, HUVEC, immunofluorescence, MLSMR starter and 10KST1 sets, primary screen (AID 487;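 active = visually confirmed hit in the image check and inhibition above 20%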;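 for inhibition: signal is fraction of cell area covered by stained E-selectin grains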;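 for nuclei count: 100% = median nuclei count of all wells on the same plate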); conditions: HUVEC TNFalpha-induced E-selectin immunofluorescence imaging, at 2 µM; inhibition: stronger effect = higher value; nuclei count: measured here: cell number, toxicity
# [4] = target: Voltage-gated potassium channel subunit beta-2 (Rattus norvegicus) (UniProt P62483); test: inhibitors of rat Kvbeta2 reductase activity – biochemical, NADPH fluorescence, primary screen (AID 622;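 active = fluorescence slope higher than the sample average by over 3 SD, cut at about -0.22 in these data, passing the limit was not always enough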;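 note: slope of raw intensity against log time taken from 70 to 1610 s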); conditions: recombinant KvBeta, 4-cyanobenzaldehyde reduction, at 10 µM, stronger effect = higher value
# Voltage-gated potassium channel subunit beta-2 (Rattus norvegicus), sequence (P62483 whole entry, looked up): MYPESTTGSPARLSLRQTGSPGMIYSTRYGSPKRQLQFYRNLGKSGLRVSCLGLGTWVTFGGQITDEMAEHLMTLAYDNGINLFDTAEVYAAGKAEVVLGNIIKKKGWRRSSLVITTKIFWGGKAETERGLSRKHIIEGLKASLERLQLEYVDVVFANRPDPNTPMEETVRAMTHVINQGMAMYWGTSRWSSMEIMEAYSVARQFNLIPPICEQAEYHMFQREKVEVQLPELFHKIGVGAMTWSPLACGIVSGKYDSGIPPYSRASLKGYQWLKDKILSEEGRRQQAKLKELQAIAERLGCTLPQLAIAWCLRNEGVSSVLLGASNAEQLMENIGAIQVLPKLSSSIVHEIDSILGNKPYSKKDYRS
# [5] = target: Voltage-gated potassium channel subunit beta-2 (Rattus norvegicus) (UniProt P62483); test: enhancers of rat Kvbeta2 NADPH turnover – biochemical, NADPH fluorescence, primary screen (AID 623); conditions: Recombinant KvBeta, NADPH fluorescence decrease slope, 10 min; at 10 µM; stronger effect = lower value;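 note: fluorescence intensity change per second fitted from 20 to 320 s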
# [6] = target: Alpha-2C adrenergic receptor (Homo sapiens) (UniProt P18825); test: compounds altering alpha2C-coupled GIRK flux – cell-based, HEK293 alpha2C/GIRK1/2, thallium flux, primary screen (AID 624;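 active = fluorescence slope after compound addition differing from the mean of all screened samples at 99.7% confidence, in either direction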;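 note: slope of fluorescence ratio to pre-addition baseline per second over 15 to 24 s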); conditions: thallium flux BTC fluorescence, at 10 µM, actives lie on both sides
# Alpha-2C adrenergic receptor (Homo sapiens), sequence (P18825 whole entry, looked up): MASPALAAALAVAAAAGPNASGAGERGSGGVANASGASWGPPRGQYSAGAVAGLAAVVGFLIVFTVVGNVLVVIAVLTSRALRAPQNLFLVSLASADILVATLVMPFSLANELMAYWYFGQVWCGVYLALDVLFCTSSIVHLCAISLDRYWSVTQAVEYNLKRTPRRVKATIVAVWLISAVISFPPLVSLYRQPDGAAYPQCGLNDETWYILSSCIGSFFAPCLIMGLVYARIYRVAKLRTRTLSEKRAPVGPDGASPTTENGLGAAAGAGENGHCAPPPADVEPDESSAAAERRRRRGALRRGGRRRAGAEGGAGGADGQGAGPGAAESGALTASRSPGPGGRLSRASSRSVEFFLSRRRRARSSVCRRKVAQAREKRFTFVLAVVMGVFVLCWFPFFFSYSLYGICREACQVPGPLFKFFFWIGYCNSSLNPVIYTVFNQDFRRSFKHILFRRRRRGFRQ
# [7] = blockers of RIG-like receptor reporter activation – cell-based, Sendai virus stimulus, luciferase, 10K MLSCN set, TLR/RLR signaling modifier project, primary screen (AID 602276;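 active = inhibition at or above 50% at 10 µM; inactive = inhibition below 50%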;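 note: firefly luciferase from ISG56 promoter only with Renilla not read in this screen; 0% = Sendai virus plus DMSO and 100% = medium plus DMSO without virus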); conditions: HEK293 RL24 IRF3 luciferase reporter, at 10 µM, stronger effect = higher value
# [8] = TLR3 IRF3 reporter activation blockers – cell-based, poly I:C stimulus, luciferase, 10K MLSCN set, primary screen (AID 602277;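 active = inhibition of the reporter signal at or above 50%; inactive = inhibition below 50%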); conditions: HEK293-TLR3 RL24 IRF3 luciferase reporter, at 10 µM, stronger effect = higher value
smiles,measurement,setting,value
Oc1cccc(C=NCc2ccccc2)c1O,cell count,[1],332
same,inhibition,[1],-2.5% (inactive)
same,inhibition of aggregation,[2],15.5% (inactive)
same,nuclei count,[2],102%
same,inhibition,[3],-100% (inactive)
same,nuclei count,[3],130%
same,fluorescence slope,[4],-0.46 (inactive)
same,NADPH fluorescence slope,[5],-4e-05 (inactive)
same,slope,[6],0.00215 (inactive)
same,inhibition,[7],10.5% (inactive)
same,inhibition,[8],41.8% (inactive)
O=C(NCc1ccco1)c1csc(Nc2ccccc2Cl)n1,cell count,[1],484
same,inhibition,[1],-6.2% (inactive)
same,inhibition of aggregation,[2],-0.3% (inactive)
same,nuclei count,[2],118%
same,inhibition,[3],-144% (inactive)
same,nuclei count,[3],233%
same,fluorescence slope,[4],-0.503 (inactive)
same,NADPH fluorescence slope,[5],-3.4e-05 (inactive)
same,slope,[6],0.0062 (inactive)
same,inhibition,[7],-50.5% (inactive)
same,inhibition,[8],-12.9% (inactive)
CCN(C(=O)CCc1nc(-c2ccccc2F)no1)c1cc(OC)ccc1OC,cell count,[1],403
same,inhibition,[1],6.7% (inactive)
same,inhibition of aggregation,[2],-4.7% (inactive)
same,nuclei count,[2],110%
same,inhibition,[3],-20.9% (inactive)
same,nuclei count,[3],115%
same,fluorescence slope,[4],-0.425 (inactive)
same,NADPH fluorescence slope,[5],1.9e-05 (inactive)
same,slope,[6],0.00445 (inactive)
same,inhibition,[7],-11.3% (inactive)
same,inhibition,[8],-31% (inactive)
CCOC(=O)N1CCC(NC(=O)C2CCN(S(=O)(=O)c3cccc4cccnc34)CC2)CC1,cell count,[1],595
same,inhibition,[1],1.8% (inactive)
same,inhibition of aggregation,[2],-71.5% (inactive)
same,nuclei count,[2],11.3%
same,inhibition,[3],9.6% (inactive)
same,nuclei count,[3],107%
same,fluorescence slope,[4],-0.558 (inactive)
same,NADPH fluorescence slope,[5],-2.8e-05 (inactive)
same,slope,[6],0.00729 (inactive)
same,inhibition,[7],12% (inactive)
same,inhibition,[8],35.6% (inactive)
CCOc1ccc(CN2C(=O)c3ccccc3C2C(=O)NCc2cccnc2)cc1 (configuration not stated),cell count,[1],500
same,inhibition,[1],-1.1% (inactive)
same,inhibition of aggregation,[2],-9.9% (inactive)
same,nuclei count,[2],110%
same,inhibition,[3],-52.5% (inactive)
same,nuclei count,[3],94.3%
same,fluorescence slope,[4],-0.599 (inactive)
same,NADPH fluorescence slope,[5],-1.6e-05 (inactive)
same,slope,[6],0.00638 (inactive)
same,inhibition,[7],8.35% (inactive)
same,inhibition,[8],16.9% (inactive)
CS(=O)(=O)N1CCCC(C(=O)N2CCOCC2)C1 (configuration not stated),cell count,[1],683
same,inhibition,[1],1.2% (inactive)
same,inhibition of aggregation,[2],9.8% (inactive)
same,nuclei count,[2],92%
same,inhibition,[3],-142% (inactive)
same,nuclei count,[3],116%
same,fluorescence slope,[4],-0.566 (inactive)
same,NADPH fluorescence slope,[5],6.2e-06 (inactive)
same,slope,[6],0.00664 (inactive)
same,inhibition,[7],11.5% (inactive)
same,inhibition,[8],3.97% (inactive)
O=c1oc2ccccc2cc1NCc1ccccc1O,cell count,[1],644
same,inhibition,[1],2.1% (inactive)
same,inhibition of aggregation,[2],-25% (inactive)
same,nuclei count,[2],115%
same,inhibition,[3],-19.5% (inactive)
same,nuclei count,[3],106%
same,fluorescence slope,[4],-0.594 (inactive)
same,NADPH fluorescence slope,[5],-1.9e-05 (inactive)
same,slope,[6],0.00653 (inactive)
same,inhibition,[7],-15.8% (inactive)
same,inhibition,[8],-21.8% (inactive)
